Here are results for 6 compounds from PubChem BioAssay (EPA / NIEHS).

Results filed as inconclusive are left out. Calls of active or inactive are those of the source. The calls were made as follows, unless noted: active = hit-call score of the fitted dose curve at least 0.9, where 1 is the maximum; inactive = score below 0.9.

The target in assay [1] is human Vitamin D Receptor (VDR), VDR (gene 7421) (UniProt P11473). Kind of assay: ATG_VDR_TRANS: Attagene TRANS-FACTORIAL HepG2 Assay for human Vitamin D Receptor (VDR) (AID 2283022; active = hit-call score of the fitted dose curve at least 0.9, where 1 is the maximum). Put shortly: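 Steps: transfect HepG2 with GAL4-UAS-driven reporter constructs; dose compounds 24 h; isolate RNA, reverse-transcribe, PCR-amplify with 6-FAM-labelled primer extension and HpaI digestion; quantify fragments by capillary electrophoresis relative to DMSO.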

A short description of assay [2]: BSK_3C_SRB: Viability Assessment in the BioMAP Diversity Plus: 3C Assay (AID 2283023).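 Also: fitted both ways against DMSO so a hit may be signal rise or drop.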 Particulars: primary human endothelial cells (HUVEC). Put shortly: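 Absorbance at 560 nm of sulforhodamine B-stained (0.1%) total protein served as a cytotoxicity readout in human umbilical vein endothelial cells, 24 h after chemical treatment. Signal was fitted bidirectionally relative to DMSO.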

Read-out in assay [3]: Matrix Metallopeptidase 1 (MMP1), MMP1 (gene 4312)
Nature of the assay: BSK_BE3C_MMP1: BioMAP Diversity Plus: BE3C Assay for Matrix Metallopeptidase 1 (MMP1) Biomarker Activity (AID 2283024). Conditions: primary human bronchial epithelial cells; actives raise or lower the signal. Put shortly: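 ELISA measurement of MMP-1 after 24 h compound exposure of primary human bronchial epithelial cells. Changes in either direction fitted relative to DMSO; parallel SRB staining checked overt cytotoxicity.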

Assay [4] can be described thus: BSK_3C_Vis: BioMAP Diversity Plus: 3C Assay for Morphology Visualization (AID 2283025).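 Also: fitted both ways so gain or loss versus DMSO counts.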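 As to AC50: light microscopy image of cell morphology used as background control.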 Particulars: primary human endothelial cells (HUVEC). Put shortly: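 Light-microscopy visualization of HUVEC cultures at 24 h post-treatment, with DMSO as baseline for bidirectional fitting.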
Read-out in assay [5]: Pselectin, SELP (gene 6403)
Kind of assay: BSK_4H_Pselectin: BioMAP Diversity Plus: 4H Assay for Pselectin Biomarker Activity (AID 2283026). Particulars: primary human endothelial cells (HUVEC); actives raise or lower the signal. Put shortly: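 ELISA of surface P-selectin on HUVEC, 24 h after dosing, with parallel SRB staining (0.1% after 10% TCA fixation, 560 nm) for overt cytotoxicity. Activity fitted in both directions relative to DMSO.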

Assay [6] is described as follows: BSK_4H_SRB: Viability Assessment in the BioMAP Diversity Plus: 4H Assay (AID 2283027).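 Also: cells exposed to compound for 24 h before staining.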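 As to AC50: curves fitted both ways versus DMSO so AC50 may be loss or gain.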 Conditions: primary human endothelial cells (HUVEC). The method in brief:
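Cytotoxicity readout: sulforhodamine B (0.1%) staining of total protein after 10% TCA fixation, measured at 560 nm in human umbilical vein endothelium at 24 h. DMSO set the baseline; fitting was bidirectional.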

The nature of assay [7]: BSK_BE3C_SRB: Viability Assessment in the BioMAP Diversity Plus: BE3C Assay (AID 2283028).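 As to AC50: fitted both ways so AC50 may mark signal gain or loss versus DMSO.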 Conditions: primary human bronchial epithelial cells. The method in brief:
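Cells (human bronchial epithelial, primary) are treated with chemicals, and after 24 h the parallel cultures are fixed in 10% TCA. These are then stained with 0.1% SRB and read at 560 nm. Gain or loss of signal is fitted relative to DMSO.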

Read-out in assay [8]: Thrombomodulin, THBD (gene 7056)
Nature of the assay: BSK_3C_Thrombomodulin: BioMAP Diversity Plus: 3C Assay for Thrombomodulin Biomarker Activity (AID 2283029). Particulars: primary human endothelial cells (HUVEC); actives raise or lower the signal. Put shortly:
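ELISA measurement of thrombomodulin on HUVEC surface 24 h after chemical dosing; activity fitted in both directions relative to DMSO vehicle.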

Read-out in assay [9]: Urokinase-type plasminogen activator receptor (uPAR), PLAUR (gene 5329)
Nature of the assay: BSK_4H_uPAR: BioMAP Diversity Plus: 4H Assay for Urokinase-type plasminogen activator receptor (uPAR) Biomarker Activity (AID 2283030). Particulars: primary human endothelial cells (HUVEC); actives raise or lower the signal. The method in brief:
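Cell-surface uPAR ELISA signal, measured 24 h after dosing human umbilical vein endothelial cells, was analyzed with bidirectional fitting relative to DMSO. Parallel SRB staining of total protein tracked overt cytotoxicity.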

Read-out in assay [10]: Vascular endothelial growth factor receptor 2 (Homo sapiens) (UniProt P35968)
Nature of the assay: BSK_4H_VEGFRII: BioMAP Diversity Plus: 4H Assay for Vascular endothelial growth factor receptor 2 (VEGFR2) Biomarker Activity (AID 2283031). Particulars: primary human endothelial cells (HUVEC); actives raise or lower the signal. Put shortly: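 ELISA read-out of VEGFRII in primary human umbilical vein endothelium, taken 24 h after chemical treatment. Responses are expressed relative to DMSO, with bidirectional fitting.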

Read-out in assay [11]: Vascular cell adhesion molecule 1 (VCAM1), VCAM1 (gene 7412)
Kind of assay: BSK_4H_VCAM1: BioMAP Diversity Plus: 4H Assay for Vascular cell adhesion molecule 1 (VCAM1) Biomarker Activity (AID 2283033).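 As to outcome: cell-surface VCAM-1 protein measured by ELISA.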 Particulars: primary human endothelial cells (HUVEC); actives raise or lower the signal. Put shortly: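 VCAM-1 ELISA read 24 h after chemical dosing of HUVEC in the BioMAP 4H system, with gain or loss of signal fitted relative to DMSO. Parallel SRB staining (560 nm) checked overt cytotoxicity.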

Read-out in assay [12]: Interferon-gamma inducible Protein 10 (IP10), CXCL10 (gene 3627)
Nature of the assay: BSK_BE3C_IP10: BioMAP Diversity Plus: BE3C Assay for Interferon-gamma inducible Protein 10 (IP10) Biomarker Activity (AID 2283034). Conditions: primary human bronchial epithelial cells; actives raise or lower the signal. The method in brief: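 IP-10 quantified by ELISA in human primary bronchial epithelial cell cultures at 24 hours post-dosing. Gain or loss of signal fitted relative to DMSO; parallel SRB staining assessed overt cytotoxicity.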

Read-out in assay [13]: Monokine induced gamma interferon (MIG), CXCL9 (gene 4283)
Kind of assay: BSK_BE3C_MIG: BioMAP Diversity Plus: BE3C Assay for Monokine induced gamma interferon (MIG) Biomarker Activity (AID 2283035). Particulars: primary human bronchial epithelial cells; actives raise or lower the signal. Put shortly:
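hu bronchial epithelial 1° cells, 24 h cpd; MIG by ELISA; bidirectional fit, DMSO = baseline.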

Read-out in assay [14]: Transforming growth factor beta 1 (TGFb1), TGFB1 (gene 7040)
Nature of the assay: BSK_BE3C_TGFb1: BioMAP Diversity Plus: BE3C Assay for Transforming growth factor beta 1 (TGFb1) Biomarker Activity (AID 2283036;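 as to outcome: TGF-b1 protein level measured by ELISA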). Particulars: primary human bronchial epithelial cells; actives raise or lower the signal. Put shortly: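 ELISA readout of TGF-b1 from human lung bronchial epithelial primary cells, taken 24 h post-treatment. Gain or loss of signal fitted relative to DMSO baseline, with parallel SRB staining for overt cytotoxicity.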

Read-out in assay [15]: Plasminogen activator inhibitor-1 (PAI1), SERPINE1 (gene 5054)
Kind of assay: BSK_BE3C_PAI1: BioMAP Diversity Plus: BE3C Assay for Plasminogen activator inhibitor-1 (PAI1) Biomarker Activity (AID 2283037). Conditions: primary human bronchial epithelial cells; actives raise or lower the signal. The method in brief: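 PAI-1 was measured by ELISA in human primary bronchial epithelial cultures 24 h after chemical dosing, with cytotoxicity checked by SRB total-protein staining in parallel cultures. Activity was fitted in both directions relative to DMSO.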

Read-out in assay [16]: urokinase plasminogen activator (uPA), PLAU (gene 5328)
Kind of assay: BSK_BE3C_uPA: BioMAP Diversity Plus: BE3C Assay for urokinase plasminogen activator (uPA) Biomarker Activity (AID 2283038).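 As to outcome: uPA protein level quantified by ELISA in cell cultures; uPA read one day after compound addition.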 Conditions: primary human bronchial epithelial cells; actives raise or lower the signal. Put shortly:
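Bronchial epithelial cells (human, primary); chemical 24 h; uPA by ELISA; bidirectional fit vs DMSO. SRB (0.1%, after 10% TCA fixation, 560 nm) in parallel cultures for cytotoxicity.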

Read-out in assay [17]: Interleukin-6 (IL6), IL6 (gene 3569)
Kind of assay: BSK_CASM3C_IL6: BioMAP Diversity Plus: CASM3C Assay for Interleukin-6 (IL6) Biomarker Activity for (AID 2283040). Conditions: primary human coronary artery smooth muscle cells; actives raise or lower the signal.

Read-out in assay [18]: Urokinase-type plasminogen activator receptor (uPAR), PLAUR (gene 5329)
Kind of assay: BSK_BE3C_uPAR: BioMAP Diversity Plus: BE3C Assay for Urokinase-type plasminogen activator receptor (uPAR) Biomarker Activity (AID 2283039).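 Also: cells exposed to compound for one day before measurement.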 Particulars: primary human bronchial epithelial cells; actives raise or lower the signal. Put shortly: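 uPAR levels were measured by ELISA after 24 h compound treatment of primary human bronchial epithelial cells, fitted in both directions relative to DMSO. Parallel SRB staining served as the cytotoxicity read-out.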

Read-out in assay [19]: Tissue plasminogen activator (tPA), PLAT (gene 5327)
Nature of the assay: BSK_BE3C_tPA: BioMAP Diversity Plus: BE3C Assay for Tissue plasminogen activator (tPA) Biomarker Activity (AID 2283041).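 As to outcome: tPA level quantified by ELISA one day after compound addition.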 Particulars: primary human bronchial epithelial cells; actives raise or lower the signal. The method in brief: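 tPA measured by ELISA 24 h after dosing human primary bronchial epithelial cells (BE3C system). Changes in either direction were fitted against DMSO. Parallel cultures were stained with SRB to flag overt cytotoxicity.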

Read-out in assay [20]: Human Leukocyte Antigen - DR isotype (HLADR), HLA-DRA (gene 3122)
Nature of the assay: BSK_BE3C_HLADR: BioMAP Diversity Plus: BE3C Assay for Human Leukocyte Antigen - DR isotype (HLADR) Biomarker Activity (AID 2283032). Conditions: primary human bronchial epithelial cells; actives raise or lower the signal. Put shortly: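 Cell-surface HLA-DR ELISA readout at 24 h after dosing in the BE3C primary human lung bronchial epithelial system; gain or loss of signal against DMSO, with parallel sulforhodamine B staining of total protein for overt cytotoxicity.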

human Vitamin D Receptor (VDR), VDR (gene 7421), sequence (P11473 whole entry, looked up, the tested form may be a part): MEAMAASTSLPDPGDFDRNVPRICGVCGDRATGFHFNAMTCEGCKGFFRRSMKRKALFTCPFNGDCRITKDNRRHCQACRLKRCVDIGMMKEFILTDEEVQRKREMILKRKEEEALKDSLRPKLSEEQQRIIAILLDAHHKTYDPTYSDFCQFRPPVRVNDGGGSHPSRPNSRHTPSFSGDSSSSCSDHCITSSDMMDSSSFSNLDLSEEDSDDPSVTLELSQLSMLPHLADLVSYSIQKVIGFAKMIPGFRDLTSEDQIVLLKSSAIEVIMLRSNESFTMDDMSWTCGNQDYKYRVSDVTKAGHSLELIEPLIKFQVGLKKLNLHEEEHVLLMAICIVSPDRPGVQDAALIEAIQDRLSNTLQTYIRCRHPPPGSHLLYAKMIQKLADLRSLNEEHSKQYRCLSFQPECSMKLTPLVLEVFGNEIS

For `CC1(C)NC(=O)N(c2ccc([N+](=O)[O-])c(C(F)(F)F)c2)C1=O`, the compound was called inactive in assay [1], in assay [2], in assay [3], in [4], in assay [5] and in [6]. Besides, the result in assay [7], in [8], in [9], in [10], in assay [11] and in [12] was inactive. Also, the outcome in assay [13], in assay [14], in [15], in assay [16] and in assay [17] was inactive.

Consider `Cc1cn([C@H]2C[C@H](N=[N+]=[N-])[C@@H](CO)O2)c(=O)[nH]c1=O`, for which the compound was called inactive in [1], in assay [2], in assay [3], in [4], in [5] and in [6]. In addition, the result in [7], in assay [8], in assay [9], in assay [10], in assay [11] and in assay [12] was inactive. Further, the outcome in assay [13], in assay [14], in assay [15], in assay [16], in [18] and in [17] was inactive. Further, the outcome in assay [19] was inactive.

In the case of `CCO[Si](CCCNC(N)=O)(OCC)OCC`, the call in [1], in assay [2], in [3], in assay [4], in [5] and in assay [6] was inactive. Further, the outcome in assay [7], in assay [8], in assay [9], in [10], in [11] and in assay [12] was inactive. The outcome in [13], in assay [14], in [15], in [16] and in assay [17] was inactive.

In general, AC50 refers to the concentration at which the activity in the assay is half-maximal. With `Cc1c2ccccc2c(C)c2c1ccc1ccccc12`, the AC50 in assay [2] was 13.4 µM (active); in [3], 20 µM (active); in [4] it was 13.7 µM (active); in assay [5], 14.7 µM (active); in [6], 18.8 µM (active); in assay [9], 14 µM (active). In addition, the AC50 in assay [11] is 20 µM (active); in [14], 6.06 µM (active); in assay [15], 29 µM (active); in assay [17] it was 20 µM (active). The result in assay [7], in [8], in [10], in assay [20], in assay [12] and in assay [13] was inactive. In addition, the result in assay [16] and in assay [19] was inactive.

`O=c1ccc2ccccc2o1`: the result in assay [2], in assay [3], in assay [4], in assay [5], in assay [6] and in assay [7] was inactive. The outcome in assay [8], in assay [9], in [10], in assay [11], in [12] and in assay [13] was inactive. Besides, the result in [14], in [15], in assay [16], in assay [18] and in assay [17] was inactive.

In the case of `CN1C(=O)N(c2ccccc2Br)Cc2cnc(Nc3ccc4c(c3)OCC(CO)O4)nc21` (stereo not given), the AC50 is 20 µM (active) in [2]; 7.24 µM (active) in [3]; 20.7 µM (active) in assay [4]; 6.75 µM (active) in assay [5]; 2.02 µM (active) in [6]; 28.1 µM (active) in assay [7]. In addition, the AC50 was 3.51 µM (active) in assay [9]; 15.2 µM (active) in assay [11]; 19.3 µM (active) in assay [12]; 34.7 µM (active) in assay [13]; 20 µM (active) in assay [14]; 1.63 µM (active) in assay [15]. The AC50 in assay [16] is 5.91 µM (active); in [17], 20 µM (active); in [19] it was 4.46 µM (active). For the same compound, the outcome in [8] and in assay [10] was inactive.
